Most compounds without a hit are left out; they make up all but 2.2% or so of the library.
HMGR II inh = blocks class II HMG-CoA reductase of Enterococcus faecalis | inhibition, % at 10 µM | AID 1066 | purified E. faecalis HMGR, NADPH absorbance 340 nm kinetic | hit rate 0.41% among 190,000;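 active = inhibition above a set limit, the median over all tested compounds plus 3 SD, cut at about 9.5% in these data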;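 note: enzyme runs in reverse so mevalonate oxidation gives rising NADPH absorbance; 0% = complete reaction with DMSO and 100% = background rate lacking mevalonate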
Arbovirus inh = antivirals against arbovirus infection; arbovirus infection cell-based antiviral screen; inhibition, % at 10 µM; hit rate 0.37% among 200,000; AID 1251; in the data active = inhibition above about 30%
Autophagy HCS = autophagy modulation, high-content screen; MEF GFP-LC3 puncta imaging; test concentration mostly 10 µM; calls only at 10 µM (by protocol); AID 463193; hit rate 0.98% among 190,000;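 active = percentage of spot-positive cells more than 3 SD above its plate mean, without a fluorescence outlier flag or 80% toxicity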;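 note: spot-positive cell cutoff set from DMSO-treated cells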
Redox H2O2 prof = compounds producing H2O2 with reducing agent – biochemical, NIH compound library profiling, artefact control for MLSCN library redox annotation, primary screen; DTT-dependent redox cycling H2O2, phenol red/HRP absorbance; 100% = 100 µM peroxide control, 0% = buffer; activation, % at 10 µM; hit rate 0.03% among 200,000; AID 878;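 active = activation of at least 50% relative to the plate's high and low controls in the primary single-dose screen; inactive = activation below 50%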;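 note: compound incubated with DTT at 0.8 mM final as the reducing agent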
Insulin prom up = MIN6 insulin promoter up-regulation. MIN6 insulin promoter-GFP reporter, high-content imaging; hits give high values. z-score at 5 µM. hit rate 0.3% among 190,000. AID 1625;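 active = z-score above 3 at 5 µM with at least 500 cells counted in the well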
NCF1 inh = p47phox (human) inhibition | hit rate 0.53% among 220,000 | p47phox/p22phox peptide binding, fluorescence polarization, 2 h | inhibition, % at 24.7 µM | P14598;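 active = inhibition above about 30%, limit read from the data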;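 note: 0% = p47phox with labelled peptide and 100% = labelled peptide alone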
Target sequence (P14598 whole entry, looked up): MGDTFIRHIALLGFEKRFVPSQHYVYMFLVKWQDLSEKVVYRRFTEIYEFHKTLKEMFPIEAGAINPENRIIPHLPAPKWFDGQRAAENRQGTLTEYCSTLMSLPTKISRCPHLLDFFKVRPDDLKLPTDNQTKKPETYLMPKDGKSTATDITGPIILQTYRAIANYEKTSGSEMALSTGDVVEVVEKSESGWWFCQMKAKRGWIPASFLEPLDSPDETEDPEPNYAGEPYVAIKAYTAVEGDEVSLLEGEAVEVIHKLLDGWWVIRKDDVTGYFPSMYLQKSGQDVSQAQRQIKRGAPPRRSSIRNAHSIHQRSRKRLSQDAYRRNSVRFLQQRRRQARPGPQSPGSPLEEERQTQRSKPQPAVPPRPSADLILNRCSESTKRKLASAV
* marks the source's active call; other numbers are inactive results; i = inactive; ? = inconclusive; . = not tested or not shown; + = active, no number.

SMILES	HMGR II inh	Arbovirus inh	Autophagy HCS	Redox H2O2 prof	Insulin prom up	NCF1 inh
CCOc1cccc(C(=O)Nc2ccccc2N2CCN(C(=O)C(C)C)CC2)c1	0	35*	i	-3	-0.21	-21
Cc1ccc2[nH]c3c(c2c1)CN(C(=O)CN1CCN(c2ccccc2F)CC1)CC3	-6	5	i	3	-0.2	-15
O=C(N/N=C/c1c(Nc2cccc(C(F)(F)F)c2)nc2ccccn2c1=O)c1ccccc1[N+](=O)[O-]	0	-22	i	1	-0.6	-22
Cc1ccc([N+](=O)[O-])cc1NC(=O)c1ccccc1	-2	-1	i	-2	-0.3	7
CC1CCC2(CC1)C(Nc1cccc(Cl)c1)=NC(=S)N2CC#N (centres undefined)	-5	-6	i	0	0.03	-11
CCC(C)NC(=O)CSc1nc2cc3c(cc2c(=O)n1Cc1ccco1)OCO3 (centres undefined)	-3	5	i	0	0.1	30*
O=C(Nc1sc2c(c1C(=O)O)CCCCC2)c1cccs1	2	46*	i	0	-0.86	-7
Cc1onc(-c2c(Cl)cccc2Cl)c1C(=O)N1CCN(c2ncccn2)CC1	-7	-6	i	-1	0.01	55*
CCCCn1c(CN2CCN(c3cccc(Cl)c3)CC2)nc2c1c(=O)[nH]c(=O)n2C	9.8*	-15	+	1	-0.35	-12
Cc1cc(NC(=O)c2ccc(Cl)cc2)no1	-4	1	i	-1	-0.45	48*
COC(=O)c1ccccc1NC(=O)Cn1c(-c2nonc2N)nc2ccccc21	-3	-17	+	2	-0.28	-2
CC1=Nc2ccc(C)cc2/C1=C/c1c(N)n2c(S(=O)(=O)C(C)C)nsc2nc1=O	-2	45*	i	0	0.46	-37
O=c1c2ccccc2sn1-c1cc(S(=O)(=O)N2CCOCC2)ccc1N1CCOCC1	-1	-45	i	-1	0.95	74*
CCC(C)c1ccc(NC(=O)C/C(C)=N/NC(=O)c2cnccn2)cc1 (centres undefined)	3	3	i	0	-0.09	-1
Cc1cc(NC(=O)c2ccccc2)n(-c2nc3ccccc3[nH]2)n1	-12	-6	+	1	-0.16	0
Cc1ccc(N2C(=O)C3CC(c4ccccc4)=C4C5C=CC(C6C(=O)N(c7ccc(C)cc7)C(=O)C56)C4C3C2=O)cc1 (centres undefined)	-2	33*	i	0	-0.53	-10
Cc1ccc(C)c2[nH]c(=O)c(CN(CC3CCCO3)S(=O)(=O)c3ccc4c(c3)OCCO4)cc12 (centres undefined)	-6	4	+	4	1.8	-16
CCOC(=O)c1sc(NC(=O)CSc2n[nH]c(-c3ccccc3)n2)c(C#N)c1C	1	-41	+	0	1	-37
CCOc1ccc(-n2c(=O)[nH]c3sc4c(c3c2=O)CCCC4)cc1	2	40*	i	-1	-2.1	-5
Cc1cccc(-c2noc(CCCC(=O)N3CCOCC3)n2)c1	-6	2	i	-1	-0.52	-4
CCC/C(=N/Nc1ccc(Cl)cc1)c1cnnc(-c2ccccc2)n1	.	.	+	1	.	.
Cc1cn2c(N)c(/C=C3\C=Nc4ccccc43)c(=O)nc2s1	.	.	.	.	0.26	-43
CN(C)CCOCCOc1ccccc1-c1ccccc1	-7	-2	i	2	5*	-5
CC(=O)NC1C(Oc2cccc(C)c2)OC2COC(c3ccco3)OC2C1O (centres undefined)	-5	10	i	0	-0.26	-4
CCOc1ccc(NC(=O)C(c2ccccn2)N(C(=O)CCl)c2ccc(OCC)cc2)cc1 (centres undefined)	-7	-14	i	0	0.78	-3
SMILES	HMGR II inh	Arbovirus inh	Autophagy HCS	Redox H2O2 prof	Insulin prom up	NCF1 inh
COc1ccc(-n2c3c(cc(C(=O)N4CCCCC4)c2=O)C(=O)CC(C)(C)C3)cc1	-4	2	i	1	0.22	-8
CCc1oc(C(=O)O)cc1CN(CC)CC	-2	2	i	0	-0.18	-2
Cc1ccc(OCC(O)CN2C(=O)NC(C)(C)C2=O)cc1C (centres undefined)	2	0	.	0	0.06	-8
O=C(CN1C(=O)NC2(CCc3ccccc32)C1=O)c1ccc2c(c1)OCCO2 (centres undefined)	7	-5	i	0	0.75	-8
COc1ccc(S(=O)(=O)N(C)C)cc1NC(=O)Cc1c[nH]c2ccccc12	-2	-8	i	-1	-1	-8
Cc1cc(=O)oc(C)c1C(=O)Nc1ccc(F)cc1	.	.	.	.	1.2	17
Oc1ccccc1Nc1nc(NCC2CCCO2)c2ccccc2n1 (centres undefined)	-4	-1	i	3	-0.84	-23
O=C(/C=C/c1ccc2c(c1)OCO2)c1ccc(F)cc1	-9	-9	i	1	-0.06	2
Cc1ccc(CC(=O)NC(C)CCc2ccccc2)cc1 (centres undefined)	-3	10	i	2	-0.2	-21
CCOc1ccccc1N(C(=O)Nc1cccc(Cl)c1)C1=NC(C)CS1 (centres undefined)	-7	3	i	0	0.58	35*
O=[N+]([O-])c1ccc(N/N=C/c2sc(N3CCOCC3)nc2-c2ccccc2)c(S(=O)(=O)Nc2ccccc2Cl)c1	-2	-18	+	-1	.	-94
CC(C)(C)c1ccc(/C([O-])=C(/C(=S)NCc2ccco2)[n+]2ccccc2)cc1	-4	4	i	0	1.1	-19
CCOC(=O)c1c(CSC(=N)N)n(-c2ccc(C)cc2)c2cc(Br)c(OC(C)=O)cc12	-4	-43	i	18	.	37*
CN(C(=O)c1coc(=O)c2ccccc12)c1ccc(Br)cc1	2	40*	i	-3	0.23	-3
Cc1c(Nc2cc(N3CCOCC3)c3nonc3c2[N+](=O)[O-])c(=O)n(-c2ccccc2)n1C	-1	3	i	1	-0.16	-7
O=C(NNc1nc(N2CCOCC2)nc(N2CCOCC2)n1)Nc1ccc(Cl)cc1	-4	-3	i	-1	1	-14
CC1CCN(S(=O)(=O)c2ccc3c(c2)C(=NO)c2cc(S(=O)(=O)N4CCC(C)CC4)ccc2-3)CC1	.	-41	+	-6	?	-5
O=c1[nH]c2ccc(S(=O)(=O)Nc3ccc(-c4nnc5n4CCCCC5)cc3)cc2o1	-1	5	i	2	0.85	56*
O=C(CSCc1ccc(Cl)cc1)c1ccco1	-1	-7	.	.	0.49	-3
N#Cc1cc(Br)ccc1N=C1CCCN1c1ccccc1	2	0	i	0	-0.05	-10
CCN1CCN(CCC(=O)Nc2ccc3c(c2)OCO3)CC1	16*	-2	i	1	.	-1
CC(=O)Cc1nsc(NC(=O)c2ccc(-c3cccc(C(F)(F)F)c3)o2)n1	-4	7	+	-2	-0.1	-18
CCOc1ccc(-n2cc(C(=O)Nc3ccc(Cl)cn3)c3cc(OC)c(OC)cc3c2=O)cc1	-7	-12	+	0	-1	-5
CCOC(=O)Nc1nc(-c2ccccc2)c(C(=O)c2ccccc2)s1	-1	-3	+	0	-0.18	-12
CCN(CC)CCNC(=O)c1ccc(NC(=O)c2cn(-c3ccccc3)nc2-c2cccs2)cc1	-6	-30	+	0	0.79	-22
